The supplement of paper PMC11732987, “Enantioselective OTUD7B fragment discovery through chemoproteomics screening and high-throughput optimisation” (Communications Chemistry, 2025)

Legend:
Assay in all cases: log2 ratio of Biotin-Ahx-Ub-VS probe labelling (fragment/DMSO); higher = less target engagement (more negative = stronger competition), active = hit call of the paper (q ≤ 0.05, log2 ratio ≤ -1)
Conditions in all cases: compound concentration: 200 uM; treatment time: 3 h
[1] = target: T1, USP42 (UniProt Q9H9J4)
T1 sequence (whole entry): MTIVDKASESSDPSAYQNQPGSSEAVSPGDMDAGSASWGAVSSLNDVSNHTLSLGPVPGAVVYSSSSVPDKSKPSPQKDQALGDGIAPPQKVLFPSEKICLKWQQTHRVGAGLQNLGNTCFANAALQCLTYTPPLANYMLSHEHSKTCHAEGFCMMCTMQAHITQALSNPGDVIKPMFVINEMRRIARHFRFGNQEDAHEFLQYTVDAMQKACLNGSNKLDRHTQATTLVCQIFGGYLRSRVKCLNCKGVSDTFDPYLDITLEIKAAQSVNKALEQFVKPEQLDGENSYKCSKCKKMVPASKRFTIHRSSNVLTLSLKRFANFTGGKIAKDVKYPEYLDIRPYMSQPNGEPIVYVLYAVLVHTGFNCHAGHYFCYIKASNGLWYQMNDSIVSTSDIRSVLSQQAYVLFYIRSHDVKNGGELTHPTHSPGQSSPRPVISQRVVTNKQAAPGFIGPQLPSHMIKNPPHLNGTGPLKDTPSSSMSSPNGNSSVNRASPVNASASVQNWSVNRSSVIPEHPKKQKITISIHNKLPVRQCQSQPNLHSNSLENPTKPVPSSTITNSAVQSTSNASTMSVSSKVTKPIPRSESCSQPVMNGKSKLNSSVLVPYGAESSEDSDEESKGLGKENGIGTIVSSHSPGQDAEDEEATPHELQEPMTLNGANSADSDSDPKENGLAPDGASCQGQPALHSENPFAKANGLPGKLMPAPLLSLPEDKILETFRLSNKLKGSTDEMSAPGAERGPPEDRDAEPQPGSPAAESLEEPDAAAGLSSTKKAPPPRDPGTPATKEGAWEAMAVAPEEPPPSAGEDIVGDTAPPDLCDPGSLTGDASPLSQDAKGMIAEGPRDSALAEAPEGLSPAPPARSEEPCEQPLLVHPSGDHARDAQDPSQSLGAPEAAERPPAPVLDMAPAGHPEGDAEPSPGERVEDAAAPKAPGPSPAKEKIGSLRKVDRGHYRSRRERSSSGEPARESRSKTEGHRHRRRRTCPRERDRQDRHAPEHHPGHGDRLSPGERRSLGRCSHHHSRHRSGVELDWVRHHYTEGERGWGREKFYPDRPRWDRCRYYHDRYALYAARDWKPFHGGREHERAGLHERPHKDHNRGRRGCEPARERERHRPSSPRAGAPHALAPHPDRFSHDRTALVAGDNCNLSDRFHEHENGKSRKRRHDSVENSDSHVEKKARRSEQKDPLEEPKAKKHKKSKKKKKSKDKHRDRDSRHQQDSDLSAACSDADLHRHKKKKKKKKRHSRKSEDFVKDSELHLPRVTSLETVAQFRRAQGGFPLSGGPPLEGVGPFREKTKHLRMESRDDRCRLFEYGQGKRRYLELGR
Procedure, shortened: (§1)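 Each value is an average log2 ratio of fragment to vehicle, tested by unpaired t-test. The underlying Spectronaut label-free quantities were global-median-normalised, and only proteins with ≥2 unique peptides were included. Triplicate HEK293T lysate samples (495 µg) were exposed to fragment at 200 µM or vehicle for 3 h, then to Biotin-Ahx-Ub-VS at 0.5 µM final for 1 h, before NeutrAvidin enrichment of labelled DUBs, LysC and trypsin digestion, and diaPASEF LC-MS/MS.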

[2] = target: USP46 (UniProt P62068)
Procedure, shortened: as §1

[3] = target: T2, USP47 (UniProt Q96K76)
T2 sequence (whole entry): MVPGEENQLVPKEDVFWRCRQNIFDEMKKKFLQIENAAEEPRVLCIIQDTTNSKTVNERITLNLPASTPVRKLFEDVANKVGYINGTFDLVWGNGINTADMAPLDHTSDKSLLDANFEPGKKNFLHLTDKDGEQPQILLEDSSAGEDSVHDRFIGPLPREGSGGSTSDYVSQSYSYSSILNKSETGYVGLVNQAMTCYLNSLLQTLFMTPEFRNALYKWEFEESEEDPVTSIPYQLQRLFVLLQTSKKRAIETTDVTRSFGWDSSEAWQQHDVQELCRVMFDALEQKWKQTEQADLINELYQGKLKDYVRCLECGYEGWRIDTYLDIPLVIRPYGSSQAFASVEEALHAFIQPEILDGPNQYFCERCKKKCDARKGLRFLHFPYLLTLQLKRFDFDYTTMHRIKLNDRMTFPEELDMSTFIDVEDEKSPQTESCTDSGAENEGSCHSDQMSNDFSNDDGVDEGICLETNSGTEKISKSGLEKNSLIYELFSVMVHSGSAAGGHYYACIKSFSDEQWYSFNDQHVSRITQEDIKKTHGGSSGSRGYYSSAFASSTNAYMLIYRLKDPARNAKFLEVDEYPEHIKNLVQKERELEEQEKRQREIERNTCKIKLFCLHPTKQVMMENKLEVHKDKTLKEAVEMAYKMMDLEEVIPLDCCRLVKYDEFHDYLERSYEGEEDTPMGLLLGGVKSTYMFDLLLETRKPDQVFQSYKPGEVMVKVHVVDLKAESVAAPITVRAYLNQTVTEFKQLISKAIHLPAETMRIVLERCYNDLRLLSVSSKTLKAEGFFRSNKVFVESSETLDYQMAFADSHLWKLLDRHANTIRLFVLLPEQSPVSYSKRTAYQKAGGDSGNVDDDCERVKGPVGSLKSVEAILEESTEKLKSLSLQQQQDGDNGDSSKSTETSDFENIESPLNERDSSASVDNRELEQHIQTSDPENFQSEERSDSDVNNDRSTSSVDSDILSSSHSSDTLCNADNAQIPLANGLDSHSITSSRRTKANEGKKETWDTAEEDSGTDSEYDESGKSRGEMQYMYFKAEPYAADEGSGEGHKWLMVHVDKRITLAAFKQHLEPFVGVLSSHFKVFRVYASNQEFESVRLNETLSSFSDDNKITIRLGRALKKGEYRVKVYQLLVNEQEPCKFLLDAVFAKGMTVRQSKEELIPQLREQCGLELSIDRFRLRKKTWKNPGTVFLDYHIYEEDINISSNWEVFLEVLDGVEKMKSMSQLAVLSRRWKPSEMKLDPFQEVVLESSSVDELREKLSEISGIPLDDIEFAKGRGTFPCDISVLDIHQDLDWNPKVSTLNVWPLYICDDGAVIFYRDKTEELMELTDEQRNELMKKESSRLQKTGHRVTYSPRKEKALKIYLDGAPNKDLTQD
Procedure, shortened: as §1

[4] = target: T3, USP48 (UniProt Q86UV5)
T3 sequence (whole entry): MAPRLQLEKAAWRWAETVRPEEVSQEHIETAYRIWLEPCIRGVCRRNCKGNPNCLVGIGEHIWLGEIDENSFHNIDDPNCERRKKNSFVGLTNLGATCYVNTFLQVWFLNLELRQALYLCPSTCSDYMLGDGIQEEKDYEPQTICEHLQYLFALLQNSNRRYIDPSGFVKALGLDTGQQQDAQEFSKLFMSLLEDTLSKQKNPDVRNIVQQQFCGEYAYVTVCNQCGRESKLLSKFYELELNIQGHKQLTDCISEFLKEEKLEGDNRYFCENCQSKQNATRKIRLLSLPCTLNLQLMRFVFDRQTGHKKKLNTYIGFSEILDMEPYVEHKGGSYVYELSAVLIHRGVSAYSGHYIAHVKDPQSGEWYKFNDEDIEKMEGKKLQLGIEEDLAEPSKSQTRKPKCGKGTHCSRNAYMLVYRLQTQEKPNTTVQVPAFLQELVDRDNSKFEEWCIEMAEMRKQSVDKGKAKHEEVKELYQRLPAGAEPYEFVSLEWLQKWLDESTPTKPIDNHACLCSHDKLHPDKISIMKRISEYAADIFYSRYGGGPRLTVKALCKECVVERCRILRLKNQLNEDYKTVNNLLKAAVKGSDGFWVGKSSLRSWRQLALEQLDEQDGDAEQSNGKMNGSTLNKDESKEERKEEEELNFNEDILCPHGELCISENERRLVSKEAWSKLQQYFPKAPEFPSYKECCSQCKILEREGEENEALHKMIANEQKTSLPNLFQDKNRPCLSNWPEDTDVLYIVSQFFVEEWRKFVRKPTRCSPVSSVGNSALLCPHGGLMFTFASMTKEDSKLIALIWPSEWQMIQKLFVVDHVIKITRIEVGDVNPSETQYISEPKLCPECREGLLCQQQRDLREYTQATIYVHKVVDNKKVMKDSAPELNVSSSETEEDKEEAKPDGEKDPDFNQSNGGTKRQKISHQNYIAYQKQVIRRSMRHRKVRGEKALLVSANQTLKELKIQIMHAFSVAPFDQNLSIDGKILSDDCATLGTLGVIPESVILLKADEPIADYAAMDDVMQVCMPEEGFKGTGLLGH
Procedure, shortened: as §1

[5] = target: T4, USP5 (UniProt P45974)
T4 sequence (whole entry): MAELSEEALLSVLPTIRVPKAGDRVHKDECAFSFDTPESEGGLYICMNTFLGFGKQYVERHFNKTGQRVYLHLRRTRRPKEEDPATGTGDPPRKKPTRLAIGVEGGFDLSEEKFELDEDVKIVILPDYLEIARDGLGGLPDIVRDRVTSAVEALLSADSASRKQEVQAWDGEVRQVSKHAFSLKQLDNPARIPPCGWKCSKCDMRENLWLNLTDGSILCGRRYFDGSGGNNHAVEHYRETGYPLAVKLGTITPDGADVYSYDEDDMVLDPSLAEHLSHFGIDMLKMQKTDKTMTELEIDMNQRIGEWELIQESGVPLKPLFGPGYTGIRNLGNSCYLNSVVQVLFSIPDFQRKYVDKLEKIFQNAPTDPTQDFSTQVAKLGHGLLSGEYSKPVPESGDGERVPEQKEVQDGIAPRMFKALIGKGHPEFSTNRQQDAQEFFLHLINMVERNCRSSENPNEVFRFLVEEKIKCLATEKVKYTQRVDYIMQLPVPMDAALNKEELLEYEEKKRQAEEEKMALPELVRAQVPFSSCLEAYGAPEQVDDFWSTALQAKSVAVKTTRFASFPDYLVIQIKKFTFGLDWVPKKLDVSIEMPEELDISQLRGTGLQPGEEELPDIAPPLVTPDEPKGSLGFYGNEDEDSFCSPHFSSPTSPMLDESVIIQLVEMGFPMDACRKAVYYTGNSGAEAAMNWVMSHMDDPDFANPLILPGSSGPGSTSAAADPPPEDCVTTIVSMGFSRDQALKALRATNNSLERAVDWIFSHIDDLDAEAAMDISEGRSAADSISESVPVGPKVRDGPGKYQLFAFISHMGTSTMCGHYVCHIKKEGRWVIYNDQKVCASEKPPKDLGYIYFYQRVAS
Procedure, shortened: as §1

[6] = target: USP54 (UniProt Q70EL1)
Procedure, shortened: as §1

[7] = target: USP7 (UniProt Q93009)
Procedure, shortened: as §1

[8] = target: T5, USP8 (UniProt P40818)
T5 sequence (whole entry): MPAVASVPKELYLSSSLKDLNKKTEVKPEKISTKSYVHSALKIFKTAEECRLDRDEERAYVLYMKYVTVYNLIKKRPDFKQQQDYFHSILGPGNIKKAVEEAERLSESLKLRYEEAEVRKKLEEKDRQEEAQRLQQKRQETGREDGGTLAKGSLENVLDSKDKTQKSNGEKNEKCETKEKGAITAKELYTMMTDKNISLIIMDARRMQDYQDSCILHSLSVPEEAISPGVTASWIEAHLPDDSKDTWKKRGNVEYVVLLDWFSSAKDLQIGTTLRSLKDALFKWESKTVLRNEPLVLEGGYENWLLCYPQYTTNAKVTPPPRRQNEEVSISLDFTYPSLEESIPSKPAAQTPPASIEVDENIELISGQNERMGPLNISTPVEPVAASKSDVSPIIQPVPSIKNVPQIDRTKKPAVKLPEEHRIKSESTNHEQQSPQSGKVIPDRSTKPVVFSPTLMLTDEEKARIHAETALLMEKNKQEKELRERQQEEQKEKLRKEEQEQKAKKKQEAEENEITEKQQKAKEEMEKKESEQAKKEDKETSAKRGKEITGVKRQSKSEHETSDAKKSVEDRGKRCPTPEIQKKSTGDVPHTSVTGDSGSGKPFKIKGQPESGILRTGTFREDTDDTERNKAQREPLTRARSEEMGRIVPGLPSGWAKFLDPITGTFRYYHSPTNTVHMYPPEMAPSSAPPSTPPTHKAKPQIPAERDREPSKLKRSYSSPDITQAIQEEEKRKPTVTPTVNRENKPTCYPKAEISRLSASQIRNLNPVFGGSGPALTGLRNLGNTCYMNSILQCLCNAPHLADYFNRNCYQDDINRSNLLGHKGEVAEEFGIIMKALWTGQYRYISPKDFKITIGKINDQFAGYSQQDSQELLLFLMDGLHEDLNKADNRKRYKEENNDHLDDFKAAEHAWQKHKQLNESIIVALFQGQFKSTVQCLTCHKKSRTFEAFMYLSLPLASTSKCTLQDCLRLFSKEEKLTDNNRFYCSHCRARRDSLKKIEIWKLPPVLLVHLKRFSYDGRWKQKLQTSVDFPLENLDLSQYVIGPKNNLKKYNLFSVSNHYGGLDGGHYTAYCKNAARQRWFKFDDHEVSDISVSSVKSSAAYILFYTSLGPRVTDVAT
Procedure, shortened: as §1

[9] = target: USP9X (UniProt Q93008)
Procedure, shortened: as §1

[10] = target: UniProt O00487
Procedure, shortened: as §1

Measured: log2 ratio of Biotin-Ahx-Ub-VS probe labelling

Sequence of USP46 (P62068 whole entry): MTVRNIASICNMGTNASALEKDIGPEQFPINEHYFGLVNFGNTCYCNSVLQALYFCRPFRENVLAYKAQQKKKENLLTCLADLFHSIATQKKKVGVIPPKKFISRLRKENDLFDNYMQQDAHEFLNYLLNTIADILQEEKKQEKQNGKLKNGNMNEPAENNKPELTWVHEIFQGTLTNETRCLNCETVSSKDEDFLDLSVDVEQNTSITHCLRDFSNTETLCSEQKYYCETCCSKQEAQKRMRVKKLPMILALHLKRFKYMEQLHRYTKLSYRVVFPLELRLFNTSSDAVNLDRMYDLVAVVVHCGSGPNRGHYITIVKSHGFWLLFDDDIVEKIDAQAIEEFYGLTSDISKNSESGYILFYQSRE
Sequence of USP9X (Q93008 whole entry): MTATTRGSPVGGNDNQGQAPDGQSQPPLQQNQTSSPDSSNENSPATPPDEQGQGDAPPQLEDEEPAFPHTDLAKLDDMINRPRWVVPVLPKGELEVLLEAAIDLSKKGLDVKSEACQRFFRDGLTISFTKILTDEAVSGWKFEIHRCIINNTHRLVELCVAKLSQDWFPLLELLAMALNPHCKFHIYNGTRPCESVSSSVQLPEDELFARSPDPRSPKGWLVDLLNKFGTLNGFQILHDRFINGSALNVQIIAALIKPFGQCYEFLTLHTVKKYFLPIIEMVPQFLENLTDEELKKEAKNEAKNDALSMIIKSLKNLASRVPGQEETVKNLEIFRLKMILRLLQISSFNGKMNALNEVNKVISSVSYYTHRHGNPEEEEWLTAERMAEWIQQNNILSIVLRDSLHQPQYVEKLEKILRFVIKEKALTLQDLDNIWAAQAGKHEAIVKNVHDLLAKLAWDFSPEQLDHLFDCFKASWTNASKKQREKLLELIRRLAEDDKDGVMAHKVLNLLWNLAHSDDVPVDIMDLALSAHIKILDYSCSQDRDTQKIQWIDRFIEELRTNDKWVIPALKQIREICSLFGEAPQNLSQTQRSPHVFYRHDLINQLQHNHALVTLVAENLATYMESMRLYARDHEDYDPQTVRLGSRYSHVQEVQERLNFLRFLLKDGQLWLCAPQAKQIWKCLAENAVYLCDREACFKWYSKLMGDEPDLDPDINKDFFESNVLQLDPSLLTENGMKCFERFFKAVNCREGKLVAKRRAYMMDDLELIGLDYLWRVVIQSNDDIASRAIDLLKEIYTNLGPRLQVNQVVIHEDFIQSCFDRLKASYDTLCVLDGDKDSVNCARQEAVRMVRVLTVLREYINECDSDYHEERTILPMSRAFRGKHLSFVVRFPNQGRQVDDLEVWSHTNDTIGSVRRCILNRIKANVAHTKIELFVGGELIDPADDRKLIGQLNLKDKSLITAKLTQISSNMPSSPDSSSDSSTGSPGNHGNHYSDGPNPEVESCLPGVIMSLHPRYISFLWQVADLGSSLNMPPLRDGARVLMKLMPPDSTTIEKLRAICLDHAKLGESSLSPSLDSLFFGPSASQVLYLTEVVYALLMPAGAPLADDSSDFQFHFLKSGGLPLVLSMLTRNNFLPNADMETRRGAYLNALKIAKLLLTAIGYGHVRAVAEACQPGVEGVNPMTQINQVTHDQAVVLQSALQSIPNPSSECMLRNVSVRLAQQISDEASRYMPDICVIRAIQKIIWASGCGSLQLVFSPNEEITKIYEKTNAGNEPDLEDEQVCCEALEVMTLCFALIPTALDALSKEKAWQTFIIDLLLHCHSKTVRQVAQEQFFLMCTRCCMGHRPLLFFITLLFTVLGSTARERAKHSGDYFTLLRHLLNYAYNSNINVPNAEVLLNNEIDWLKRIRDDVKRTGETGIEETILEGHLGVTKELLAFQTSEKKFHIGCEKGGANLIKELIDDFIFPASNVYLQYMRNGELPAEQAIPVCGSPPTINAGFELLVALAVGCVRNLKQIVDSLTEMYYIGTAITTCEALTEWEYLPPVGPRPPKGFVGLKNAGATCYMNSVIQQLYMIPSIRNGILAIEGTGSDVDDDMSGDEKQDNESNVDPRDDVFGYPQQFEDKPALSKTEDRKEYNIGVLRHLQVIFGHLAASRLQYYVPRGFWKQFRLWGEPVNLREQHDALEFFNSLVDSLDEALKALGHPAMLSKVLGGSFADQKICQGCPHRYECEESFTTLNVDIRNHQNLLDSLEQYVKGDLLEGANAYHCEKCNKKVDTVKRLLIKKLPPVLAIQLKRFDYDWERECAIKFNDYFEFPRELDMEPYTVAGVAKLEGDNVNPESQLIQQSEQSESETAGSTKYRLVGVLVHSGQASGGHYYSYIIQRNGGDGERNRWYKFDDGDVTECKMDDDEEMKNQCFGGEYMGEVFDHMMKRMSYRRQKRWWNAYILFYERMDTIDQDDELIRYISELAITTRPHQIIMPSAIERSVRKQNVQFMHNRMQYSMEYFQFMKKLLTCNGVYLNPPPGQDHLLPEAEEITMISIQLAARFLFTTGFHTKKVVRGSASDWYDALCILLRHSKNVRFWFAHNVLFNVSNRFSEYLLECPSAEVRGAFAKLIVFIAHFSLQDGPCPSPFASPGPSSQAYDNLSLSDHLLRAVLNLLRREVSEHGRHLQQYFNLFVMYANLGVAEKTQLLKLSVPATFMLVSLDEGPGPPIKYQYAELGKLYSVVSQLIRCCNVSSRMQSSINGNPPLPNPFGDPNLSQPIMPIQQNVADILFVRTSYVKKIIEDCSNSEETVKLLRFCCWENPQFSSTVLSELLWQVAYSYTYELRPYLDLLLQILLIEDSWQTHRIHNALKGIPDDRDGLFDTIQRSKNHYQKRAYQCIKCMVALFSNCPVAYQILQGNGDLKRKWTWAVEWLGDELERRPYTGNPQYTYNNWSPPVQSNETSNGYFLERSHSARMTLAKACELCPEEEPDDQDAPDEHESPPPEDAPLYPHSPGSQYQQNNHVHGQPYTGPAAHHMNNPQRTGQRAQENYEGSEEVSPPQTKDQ
Sequence of USP54 (Q70EL1 whole entry): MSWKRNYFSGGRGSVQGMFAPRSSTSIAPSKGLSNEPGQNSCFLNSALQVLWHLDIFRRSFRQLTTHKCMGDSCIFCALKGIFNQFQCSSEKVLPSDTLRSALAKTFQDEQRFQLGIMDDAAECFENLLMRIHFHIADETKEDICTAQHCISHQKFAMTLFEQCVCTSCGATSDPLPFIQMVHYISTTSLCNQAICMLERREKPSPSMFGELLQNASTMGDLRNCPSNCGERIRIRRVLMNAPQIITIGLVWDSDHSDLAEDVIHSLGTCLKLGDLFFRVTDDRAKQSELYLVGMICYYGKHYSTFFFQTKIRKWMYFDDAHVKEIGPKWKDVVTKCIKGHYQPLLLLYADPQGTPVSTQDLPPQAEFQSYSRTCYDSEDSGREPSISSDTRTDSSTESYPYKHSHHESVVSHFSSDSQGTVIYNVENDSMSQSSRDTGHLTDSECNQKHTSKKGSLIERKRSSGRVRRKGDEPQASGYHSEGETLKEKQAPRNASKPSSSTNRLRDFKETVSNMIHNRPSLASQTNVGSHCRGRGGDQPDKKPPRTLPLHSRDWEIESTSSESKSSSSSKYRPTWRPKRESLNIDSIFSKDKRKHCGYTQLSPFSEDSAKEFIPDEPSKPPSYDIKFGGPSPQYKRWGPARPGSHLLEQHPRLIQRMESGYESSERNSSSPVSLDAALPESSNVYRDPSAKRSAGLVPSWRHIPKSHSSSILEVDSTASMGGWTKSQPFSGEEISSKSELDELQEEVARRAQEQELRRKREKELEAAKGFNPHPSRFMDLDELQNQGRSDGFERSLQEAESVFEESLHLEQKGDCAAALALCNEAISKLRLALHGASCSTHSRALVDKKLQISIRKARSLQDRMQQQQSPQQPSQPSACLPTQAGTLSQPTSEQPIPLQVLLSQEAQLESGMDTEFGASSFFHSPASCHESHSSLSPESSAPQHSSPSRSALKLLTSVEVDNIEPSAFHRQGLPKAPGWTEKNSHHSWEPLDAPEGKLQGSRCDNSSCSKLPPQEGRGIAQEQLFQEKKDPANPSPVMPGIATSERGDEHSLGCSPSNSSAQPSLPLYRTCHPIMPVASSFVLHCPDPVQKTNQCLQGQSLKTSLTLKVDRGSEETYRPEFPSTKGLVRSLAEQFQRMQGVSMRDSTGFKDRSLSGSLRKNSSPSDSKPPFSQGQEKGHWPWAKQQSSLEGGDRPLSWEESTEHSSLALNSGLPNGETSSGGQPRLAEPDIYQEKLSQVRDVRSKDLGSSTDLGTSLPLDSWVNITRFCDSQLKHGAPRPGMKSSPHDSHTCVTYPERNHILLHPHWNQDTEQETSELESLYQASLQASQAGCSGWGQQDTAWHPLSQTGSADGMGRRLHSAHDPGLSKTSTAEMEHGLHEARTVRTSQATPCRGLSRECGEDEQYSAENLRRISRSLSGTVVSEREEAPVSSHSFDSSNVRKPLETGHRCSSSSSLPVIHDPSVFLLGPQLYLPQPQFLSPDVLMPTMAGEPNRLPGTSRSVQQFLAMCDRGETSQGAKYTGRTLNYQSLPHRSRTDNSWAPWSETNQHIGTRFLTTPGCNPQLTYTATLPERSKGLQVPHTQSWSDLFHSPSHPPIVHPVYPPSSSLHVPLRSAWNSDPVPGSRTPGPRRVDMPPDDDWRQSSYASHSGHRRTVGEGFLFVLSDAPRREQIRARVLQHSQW
Sequence of UniProt O00487 (O00487 whole entry): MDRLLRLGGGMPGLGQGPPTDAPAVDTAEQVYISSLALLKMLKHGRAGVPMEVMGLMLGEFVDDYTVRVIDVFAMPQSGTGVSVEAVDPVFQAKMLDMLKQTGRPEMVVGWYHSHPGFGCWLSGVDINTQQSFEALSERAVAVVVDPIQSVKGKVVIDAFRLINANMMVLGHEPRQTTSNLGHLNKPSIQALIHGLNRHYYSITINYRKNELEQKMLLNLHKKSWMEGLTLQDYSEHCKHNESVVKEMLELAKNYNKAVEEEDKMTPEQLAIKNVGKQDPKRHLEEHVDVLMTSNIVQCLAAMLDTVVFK

CNC(=O)C1(NC(=O)CCl)CCCCC1
inactive: [1] -0.202 | [2] 0.0346 | [3] 0.28 | [4] -0.00183 | [5] 0.148 | [6] 0.521 | [7] -0.0838 | [8] -0.173 | [9] -0.228 | [10] 0.0455
